From the supplement of paper PMC3334620 come the findings set out here.

The full ranking holds about 33,000 sequences; the median of “E-score (-0.5 to 0.5)” is about -0.01, and the highest 2% start at about 0.26. The entries come from a sample that favours the highest values as a whole.

Chain of UniProt P13574 (P13574 whole entry, the tested form may be a part): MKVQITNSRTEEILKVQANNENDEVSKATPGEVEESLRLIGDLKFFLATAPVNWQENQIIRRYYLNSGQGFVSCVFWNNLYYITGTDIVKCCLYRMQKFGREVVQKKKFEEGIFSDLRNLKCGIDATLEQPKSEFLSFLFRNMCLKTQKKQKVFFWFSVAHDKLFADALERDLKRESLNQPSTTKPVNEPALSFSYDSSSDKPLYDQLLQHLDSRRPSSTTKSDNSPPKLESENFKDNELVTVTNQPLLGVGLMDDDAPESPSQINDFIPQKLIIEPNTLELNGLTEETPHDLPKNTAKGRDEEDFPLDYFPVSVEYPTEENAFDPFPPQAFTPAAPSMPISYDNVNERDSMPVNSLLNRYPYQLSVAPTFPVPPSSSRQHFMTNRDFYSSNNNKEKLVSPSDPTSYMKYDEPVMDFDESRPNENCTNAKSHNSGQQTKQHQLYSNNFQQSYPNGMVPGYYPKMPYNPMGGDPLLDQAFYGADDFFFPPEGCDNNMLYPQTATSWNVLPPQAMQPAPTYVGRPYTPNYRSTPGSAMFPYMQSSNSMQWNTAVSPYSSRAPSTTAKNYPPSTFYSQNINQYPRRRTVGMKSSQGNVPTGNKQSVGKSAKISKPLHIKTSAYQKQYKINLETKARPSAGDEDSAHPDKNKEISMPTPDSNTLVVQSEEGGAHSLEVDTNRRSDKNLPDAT

This assay concerns the target Ste12 (UniProt P13574). Nature of the assay: PBM E-score (8-mer binding enrichment) (E-score (-0.5 to 0.5)); higher = stronger / more preferred TF binding. The settings on record: protein concentration: 200 nM; construct: GST-DNA-binding domain. The procedure:
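Universal 'all 10-mer' protein binding microarrays (Agilent AMADID 015681) probed with GST-tagged S. cerevisiae TFs (full-length or DBD) made by in vitro transcription/translation (PURExpress), about 100-200 nM. Bound TF was detected with fluorescent anti-GST. Each ungapped 8-mer (which stands for itself and its reverse complement) is scored by the PBM enrichment score (E-score), a modified Wilcoxon-Mann-Whitney statistic from -0.5 to +0.5, computed with the Universal PBM Analysis Suite. Scale: above 0.35 generally sequence-specific binding.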
AATTAGTC: the “PBM E-score” value was 0.218.

CGCCTAGC: the “PBM E-score” value worked out at -0.0616. For CTTAGGGA, the “PBM E-score” value is -0.316. In the case of GAGCTGGC it was -0.0837; in that of AGAGTTCA, -0.222. As for CTTCACCC, the “PBM E-score” value was 0.0896. CTCGACTA: the “PBM E-score” value turned out to be 0.0414.

Regarding TAATTAGA, the “PBM E-score” value is 0.161.

Regarding AAGTTTCA, the “PBM E-score” value came to 0.437. Consider ACGGCAAA, for which the “PBM E-score” value came to 0.277. As for AACTCAAG, the “PBM E-score” value is -0.00801. Consider ACCTGCCA, for which the “PBM E-score” value stood at -0.121.

As for CAGCGACC, the “PBM E-score” value is -0.0234.

As to AAGATCAC, the “PBM E-score” value is -0.0426.

Regarding CAAACAAA, the “PBM E-score” value came to 0.149. As for GTCCGAAA, the “PBM E-score” value is 0.211. The figure for GCGGGAAA is 0.121. Turning to CCCACCCG, the “PBM E-score” value came to 0.358. AACGAAAT: the “PBM E-score” value came to 0.169.

GTTGAAAC: the “PBM E-score” value was 0.399.

Turning to ATTTGTTG, the “PBM E-score” value amounted to 0.181.

With CATTTTAA, the “PBM E-score” value was found to be 0.27. Turning to AGTTTCCA, the “PBM E-score” value is 0.212. Consider GGTGAACC, for which the “PBM E-score” value turned out to be -0.00551. With AAACGCGT, the “PBM E-score” value was 0.255. On to ACCGGTGC, for which the “PBM E-score” value is -0.0741.

Regarding CTGTTTCC, the “PBM E-score” value is 0.0865. As to AAACACGC, the “PBM E-score” value turned out to be 0.288.

With TGTTAAAA, the “PBM E-score” value is 0.168.

Take TGGCCCCA: the “PBM E-score” value stood at -0.094. GCACGCCA: the “PBM E-score” value turned out to be -0.201. TATTAAAA: the “PBM E-score” value came to 0.341.

Turning to CCAAATTA, the “PBM E-score” value was 0.221. Consider CAGCTGCG, for which the “PBM E-score” value worked out at -0.0692. On to ATAATACG, for which the “PBM E-score” value was 0.0652.

With TAAATTTA, the “PBM E-score” value is 0.334. Turning to GGGTGGGA, the “PBM E-score” value stood at 0.319. Turning to ACCGCCCC, the “PBM E-score” value turned out to be 0.348. For the sequence TGCTCACA, the “PBM E-score” value was found to be -0.148. As for CCATGGCG, the “PBM E-score” value came to -0.0357. Regarding CTCACAGA, the “PBM E-score” value came to 0.00059. On to ATAAATAG, for which the “PBM E-score” value was 0.0906. The figure for GTGTATTA is 0.25; for TACGTCGA it is 0.0119; for TCATTACA it is 0.18. As for AACGATCG, the “PBM E-score” value is 0.0136.

For the sequence CATTAGTA, the “PBM E-score” value is 0.071. CCTTTCCC: the “PBM E-score” value is -0.0368. The figure for AAAAAATT is 0.197. As for CAAAGTCG, the “PBM E-score” value is 0.0234. GAGCGTGA: the “PBM E-score” value was -0.0254. In the case of CCAAACAA it was 0.125; in that of AGTTTTAC, 0.143; in that of GCCCCGCC, 0.33. Turning to ACTCTGAT, the “PBM E-score” value was 0.146. In the case of ATAAAAAC it was 0.134; in that of AATAGTTG, 0.255. In the case of CTGTGAAC it was -0.0759; in that of AGGCCTAG, -0.218; in that of TAGTTTAA, 0.171.

For the sequence AGTGAAAC, the “PBM E-score” value amounted to 0.394.

Turning to ACTTCCCT, the “PBM E-score” value worked out at -0.0919. On to CCGCATCC, for which the “PBM E-score” value was -0.0589. Consider ACATCTTG, for which the “PBM E-score” value was -0.151. Turning to GCCAATGA, the “PBM E-score” value was -0.228. With TTTAAAAA, the “PBM E-score” value stood at 0.184. As to GTCCACCA, the “PBM E-score” value is -0.342.

For ACACAAAA, the “PBM E-score” value is 0.26. On to AAAATCTC, for which the “PBM E-score” value is 0.119. In the case of TAAACGCA it was -0.0738; in that of AAACAACC, 0.277; in that of CGAGGTAC, -0.0522. Consider CGGAAAAA, for which the “PBM E-score” value is 0.343. Turning to GATTTAAA, the “PBM E-score” value came out at 0.113.

GGTGTGAA: the “PBM E-score” value was 0.19. As for GCCGACGA, the “PBM E-score” value came to 0.17.

As for AACTTAAA, the “PBM E-score” value amounted to 0.186. For the sequence GCAATATA, the “PBM E-score” value amounted to 0.149.

As for ATCCAAGA, the “PBM E-score” value amounted to 0.136. As to AGCGTTTC, the “PBM E-score” value amounted to 0.294.

As to CAAGTTCG, the “PBM E-score” value was found to be -0.0514. AGATGAAA: the “PBM E-score” value is 0.39. Turning to CAGTTTAC, the “PBM E-score” value came out at -0.053. For CAACGATA, the “PBM E-score” value came out at 0.0594.

For the sequence ACGTCAAA, the “PBM E-score” value came to 0.0313.

Turning to AGGTAGCC, the “PBM E-score” value came to -0.26.
